Experimental data as given in ChEMBL document CHEMBL1961873, “Compounds: GSK PKIS; Assays: Nanosyn kinase panel” (2012).

Tests used:
[1] = biological target: Platelet-derived growth factor receptor beta (Homo sapiens) (UniProt P09619); conditions: at 1 µM;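 note: each value is a mean percent inhibition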
[2] = biological target: Tyrosine-protein kinase FRK (Homo sapiens) (UniProt P42685); conditions: at 0.1 µM
[3] = biological target: Tyrosine-protein kinase FRK (Homo sapiens) (UniProt P42685); conditions: at 1 µM
[4] = biological target: Protein-tyrosine kinase 2-beta (Homo sapiens) (UniProt Q14289); conditions: at 0.1 µM
Protein-tyrosine kinase 2-beta (Homo sapiens), sequence (Q14289 whole entry, looked up): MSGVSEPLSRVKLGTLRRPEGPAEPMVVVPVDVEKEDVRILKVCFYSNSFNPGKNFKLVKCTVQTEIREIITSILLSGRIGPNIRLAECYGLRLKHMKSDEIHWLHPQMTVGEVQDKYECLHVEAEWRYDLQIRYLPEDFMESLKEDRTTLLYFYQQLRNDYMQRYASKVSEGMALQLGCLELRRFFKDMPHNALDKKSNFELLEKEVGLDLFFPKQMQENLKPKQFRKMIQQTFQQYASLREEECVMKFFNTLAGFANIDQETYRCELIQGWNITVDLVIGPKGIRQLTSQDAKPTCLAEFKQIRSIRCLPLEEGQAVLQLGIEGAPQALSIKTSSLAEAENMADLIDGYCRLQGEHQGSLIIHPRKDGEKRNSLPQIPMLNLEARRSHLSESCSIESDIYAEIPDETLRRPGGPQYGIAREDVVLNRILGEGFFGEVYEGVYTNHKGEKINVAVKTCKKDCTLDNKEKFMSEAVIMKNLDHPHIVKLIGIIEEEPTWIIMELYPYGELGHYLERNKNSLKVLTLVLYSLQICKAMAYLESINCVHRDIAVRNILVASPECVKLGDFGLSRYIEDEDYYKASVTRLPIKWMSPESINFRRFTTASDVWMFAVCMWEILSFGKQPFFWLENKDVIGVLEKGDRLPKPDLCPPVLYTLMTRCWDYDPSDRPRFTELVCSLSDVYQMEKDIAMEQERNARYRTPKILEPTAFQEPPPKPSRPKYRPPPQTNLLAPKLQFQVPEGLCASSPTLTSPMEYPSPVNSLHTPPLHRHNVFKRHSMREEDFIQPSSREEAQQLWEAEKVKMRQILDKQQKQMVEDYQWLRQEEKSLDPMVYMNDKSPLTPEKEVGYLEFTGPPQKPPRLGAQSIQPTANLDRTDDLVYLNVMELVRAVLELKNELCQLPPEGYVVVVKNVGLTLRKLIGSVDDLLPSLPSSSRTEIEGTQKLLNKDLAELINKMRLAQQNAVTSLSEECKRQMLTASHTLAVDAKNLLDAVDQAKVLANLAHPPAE

[5] = biological target: Protein-tyrosine kinase 2-beta (Homo sapiens) (UniProt Q14289); conditions: at 1 µM
[6] = biological target: Proto-oncogene tyrosine-protein kinase receptor Ret (Homo sapiens) (UniProt P07949); conditions: at 0.1 µM
[7] = biological target: Proto-oncogene tyrosine-protein kinase receptor Ret (Homo sapiens) (UniProt P07949); conditions: at 1 µM
[8] = test system: Proto-oncogene tyrosine-protein kinase receptor Ret (Homo sapiens), P07949 [V804L]; conditions: at 0.1 µM
Proto-oncogene tyrosine-protein kinase receptor Ret (Homo sapiens), P07949 [V804L], sequence (P07949 whole entry V804L): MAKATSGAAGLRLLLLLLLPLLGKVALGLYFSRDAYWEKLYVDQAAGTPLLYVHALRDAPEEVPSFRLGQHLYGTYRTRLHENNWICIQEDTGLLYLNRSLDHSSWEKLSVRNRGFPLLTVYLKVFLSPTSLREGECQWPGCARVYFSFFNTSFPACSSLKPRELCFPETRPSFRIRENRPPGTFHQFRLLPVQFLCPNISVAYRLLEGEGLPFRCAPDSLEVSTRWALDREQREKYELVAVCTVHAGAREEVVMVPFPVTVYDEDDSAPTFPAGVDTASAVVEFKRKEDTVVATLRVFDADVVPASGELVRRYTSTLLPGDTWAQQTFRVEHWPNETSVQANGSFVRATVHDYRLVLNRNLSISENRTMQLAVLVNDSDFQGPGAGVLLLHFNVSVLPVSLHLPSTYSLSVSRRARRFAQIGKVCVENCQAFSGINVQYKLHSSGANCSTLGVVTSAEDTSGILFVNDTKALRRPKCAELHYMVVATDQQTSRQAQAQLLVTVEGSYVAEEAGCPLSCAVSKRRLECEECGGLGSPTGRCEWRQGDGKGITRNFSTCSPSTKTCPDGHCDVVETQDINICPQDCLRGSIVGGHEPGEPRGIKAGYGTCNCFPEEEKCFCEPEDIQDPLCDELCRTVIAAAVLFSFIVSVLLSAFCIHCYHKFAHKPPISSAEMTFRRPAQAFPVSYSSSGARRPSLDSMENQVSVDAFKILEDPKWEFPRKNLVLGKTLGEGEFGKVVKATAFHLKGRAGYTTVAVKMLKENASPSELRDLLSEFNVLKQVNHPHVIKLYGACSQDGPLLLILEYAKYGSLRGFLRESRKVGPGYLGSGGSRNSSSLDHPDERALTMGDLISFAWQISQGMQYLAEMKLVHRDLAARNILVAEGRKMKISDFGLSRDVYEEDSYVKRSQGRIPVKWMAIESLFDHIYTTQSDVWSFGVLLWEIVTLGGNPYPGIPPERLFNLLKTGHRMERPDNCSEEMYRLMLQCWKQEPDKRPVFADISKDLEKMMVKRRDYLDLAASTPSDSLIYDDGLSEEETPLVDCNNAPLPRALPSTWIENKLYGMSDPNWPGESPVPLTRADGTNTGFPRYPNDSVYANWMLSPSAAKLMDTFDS

[9] = test system: Proto-oncogene tyrosine-protein kinase receptor Ret (Homo sapiens), P07949 [V804L]; conditions: at 1 µM
[10] = test system: Proto-oncogene tyrosine-protein kinase receptor Ret (Homo sapiens), P07949 [Y791F]; conditions: at 0.1 µM
Proto-oncogene tyrosine-protein kinase receptor Ret (Homo sapiens), P07949 [Y791F], sequence (P07949 whole entry Y791F): as the sequence (P07949 whole entry V804L) above, with Y791F, L804V counted along it

[11] = test system: Proto-oncogene tyrosine-protein kinase receptor Ret (Homo sapiens), P07949 [Y791F]; conditions: at 1 µM
[12] = biological target: Macrophage-stimulating protein receptor (Homo sapiens) (UniProt Q04912); conditions: at 0.1 µM
Macrophage-stimulating protein receptor (Homo sapiens), sequence (Q04912 25-304 limits assumed): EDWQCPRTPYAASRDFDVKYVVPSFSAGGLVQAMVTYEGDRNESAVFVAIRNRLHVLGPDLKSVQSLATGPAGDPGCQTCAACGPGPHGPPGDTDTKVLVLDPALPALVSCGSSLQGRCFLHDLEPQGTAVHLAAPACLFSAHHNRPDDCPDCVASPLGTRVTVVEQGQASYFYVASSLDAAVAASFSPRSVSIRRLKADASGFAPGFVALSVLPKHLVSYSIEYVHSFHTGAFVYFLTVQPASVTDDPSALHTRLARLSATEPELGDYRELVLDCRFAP
Macrophage-stimulating protein receptor (Homo sapiens), sequence (Q04912 310-1400 limits assumed): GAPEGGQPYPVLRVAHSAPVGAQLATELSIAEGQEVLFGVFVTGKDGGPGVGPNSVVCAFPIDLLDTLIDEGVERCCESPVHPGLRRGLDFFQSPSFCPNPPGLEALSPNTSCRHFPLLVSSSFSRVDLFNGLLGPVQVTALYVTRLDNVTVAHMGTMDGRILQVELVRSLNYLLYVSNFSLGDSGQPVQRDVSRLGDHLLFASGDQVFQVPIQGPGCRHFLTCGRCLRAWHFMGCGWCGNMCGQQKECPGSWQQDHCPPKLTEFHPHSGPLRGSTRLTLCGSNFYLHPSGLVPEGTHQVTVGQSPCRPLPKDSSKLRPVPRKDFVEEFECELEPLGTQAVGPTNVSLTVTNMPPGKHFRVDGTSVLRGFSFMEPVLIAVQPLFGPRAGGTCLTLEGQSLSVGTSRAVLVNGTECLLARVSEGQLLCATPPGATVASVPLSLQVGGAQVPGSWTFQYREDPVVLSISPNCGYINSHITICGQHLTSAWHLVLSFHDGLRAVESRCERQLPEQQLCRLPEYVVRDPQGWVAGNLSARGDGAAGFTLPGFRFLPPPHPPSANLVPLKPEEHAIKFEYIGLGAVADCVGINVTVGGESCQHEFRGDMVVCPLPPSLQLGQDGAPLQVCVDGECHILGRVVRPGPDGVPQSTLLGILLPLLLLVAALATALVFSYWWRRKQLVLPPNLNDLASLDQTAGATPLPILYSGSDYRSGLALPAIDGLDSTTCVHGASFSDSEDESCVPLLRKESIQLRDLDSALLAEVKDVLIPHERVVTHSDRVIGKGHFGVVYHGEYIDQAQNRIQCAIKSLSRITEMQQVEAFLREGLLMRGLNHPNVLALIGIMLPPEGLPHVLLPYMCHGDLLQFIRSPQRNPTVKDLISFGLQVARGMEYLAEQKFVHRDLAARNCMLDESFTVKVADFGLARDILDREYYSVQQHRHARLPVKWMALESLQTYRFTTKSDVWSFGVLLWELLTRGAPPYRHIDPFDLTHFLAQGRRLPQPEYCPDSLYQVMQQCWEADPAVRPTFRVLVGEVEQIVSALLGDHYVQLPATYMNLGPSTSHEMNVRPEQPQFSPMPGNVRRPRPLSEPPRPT

[13] = biological target: Macrophage-stimulating protein receptor (Homo sapiens) (UniProt Q04912); conditions: at 1 µM
[14] = biological target: Proto-oncogene tyrosine-protein kinase ROS (Homo sapiens) (UniProt P08922); conditions: at 0.1 µM
[15] = biological target: Proto-oncogene tyrosine-protein kinase ROS (Homo sapiens) (UniProt P08922); conditions: at 1 µM
[16] = biological target: Proto-oncogene tyrosine-protein kinase Src (Homo sapiens) (UniProt P12931); conditions: at 0.1 µM
Proto-oncogene tyrosine-protein kinase Src (Homo sapiens), sequence (P12931 2-536 limits assumed): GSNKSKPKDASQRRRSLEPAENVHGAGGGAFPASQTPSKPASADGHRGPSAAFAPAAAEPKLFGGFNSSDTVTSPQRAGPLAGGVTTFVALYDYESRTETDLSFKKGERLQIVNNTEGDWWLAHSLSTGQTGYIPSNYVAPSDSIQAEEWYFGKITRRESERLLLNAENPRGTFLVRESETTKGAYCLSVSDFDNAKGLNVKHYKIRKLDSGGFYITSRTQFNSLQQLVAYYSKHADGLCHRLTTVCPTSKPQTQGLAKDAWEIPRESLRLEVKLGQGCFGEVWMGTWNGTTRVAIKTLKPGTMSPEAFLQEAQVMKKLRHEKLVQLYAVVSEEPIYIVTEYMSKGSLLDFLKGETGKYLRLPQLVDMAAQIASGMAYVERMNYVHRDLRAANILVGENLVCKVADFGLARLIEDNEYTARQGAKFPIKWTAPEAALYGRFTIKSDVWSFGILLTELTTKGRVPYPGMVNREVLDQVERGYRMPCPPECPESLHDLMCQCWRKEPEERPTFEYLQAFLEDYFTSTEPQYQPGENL

[17] = biological target: Proto-oncogene tyrosine-protein kinase Src (Homo sapiens) (UniProt P12931); conditions: at 1 µM
[18] = biological target: Tyrosine-protein kinase Srms (Homo sapiens) (UniProt Q9H3Y6); conditions: at 0.1 µM
Tyrosine-protein kinase Srms (Homo sapiens), sequence (Q9H3Y6 whole entry): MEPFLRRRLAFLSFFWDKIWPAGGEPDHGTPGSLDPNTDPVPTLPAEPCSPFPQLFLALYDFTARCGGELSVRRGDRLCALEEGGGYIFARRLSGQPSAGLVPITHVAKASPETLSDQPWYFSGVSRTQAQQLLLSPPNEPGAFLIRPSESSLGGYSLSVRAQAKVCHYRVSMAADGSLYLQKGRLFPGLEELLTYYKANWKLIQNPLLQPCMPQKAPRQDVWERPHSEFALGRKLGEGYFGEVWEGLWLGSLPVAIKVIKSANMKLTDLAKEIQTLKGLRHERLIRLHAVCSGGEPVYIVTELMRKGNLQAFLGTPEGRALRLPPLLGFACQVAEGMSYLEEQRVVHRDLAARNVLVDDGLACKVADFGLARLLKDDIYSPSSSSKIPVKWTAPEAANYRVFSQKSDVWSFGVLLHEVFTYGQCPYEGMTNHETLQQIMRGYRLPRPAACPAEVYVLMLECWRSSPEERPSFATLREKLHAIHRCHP

[19] = biological target: Tyrosine-protein kinase Srms (Homo sapiens) (UniProt Q9H3Y6); conditions: at 1 µM
[20] = biological target: Tyrosine-protein kinase SYK (Homo sapiens) (UniProt P43405); conditions: at 0.1 µM;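 note: reported percentages are mean inhibition values for SYK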

Tyrosine-protein kinase FRK (Homo sapiens), sequence (P42685 whole entry): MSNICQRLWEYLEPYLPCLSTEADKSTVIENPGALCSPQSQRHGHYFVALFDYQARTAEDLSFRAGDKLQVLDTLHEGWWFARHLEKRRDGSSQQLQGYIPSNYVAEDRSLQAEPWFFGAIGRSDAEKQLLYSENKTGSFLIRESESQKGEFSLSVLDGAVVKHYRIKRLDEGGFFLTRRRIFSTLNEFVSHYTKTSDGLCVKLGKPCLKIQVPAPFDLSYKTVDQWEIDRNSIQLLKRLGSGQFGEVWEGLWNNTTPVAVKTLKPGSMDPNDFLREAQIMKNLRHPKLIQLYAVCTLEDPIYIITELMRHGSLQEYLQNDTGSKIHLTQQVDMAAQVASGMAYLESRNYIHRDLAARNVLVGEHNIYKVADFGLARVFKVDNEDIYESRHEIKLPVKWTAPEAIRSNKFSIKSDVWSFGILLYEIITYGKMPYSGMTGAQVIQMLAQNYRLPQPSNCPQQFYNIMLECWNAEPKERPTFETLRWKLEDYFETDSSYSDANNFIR

Row | Structure (SMILES) | inhibition [1] [%] | inhibition [2] [%] | inhibition [3] [%] | inhibition [4] [%] | inhibition [5] [%] | inhibition [6] [%] | inhibition [7] [%] | inhibition [8] [%] | inhibition [9] [%] | inhibition [10] [%] | inhibition [11] [%] | inhibition [12] [%] | inhibition [13] [%] | inhibition [14] [%] | inhibition [15] [%] | inhibition [16] [%] | inhibition [17] [%] | inhibition [18] [%] | inhibition [19] [%] | inhibition [20] [%]
1 | Nc1ncnc2occ(-c3ccc(NC(=O)Nc4cc(C(F)(F)F)cc(C(F)(F)F)c4)cc3)c12 | 81.5 | 1.36 | 4.51 | 8.32 | 19.4 | 76.4 | 81.4 | 38.4 | 77 | 60.7 | 75.6 | -3.85 | 7.91 | 1.98 | 15.9 | -4.73 | 24.4 | -0.11 | -0.05 | -5.69
2 | COc1ccc(COc2ccc(Cc3cnc(N)nc3N)cc2OC)cc1 | 10 | -0.22 | 2.07 | -3.39 | -2.43 | 9.65 | 9.77 | 6.53 | 9.69 | 12.4 | 4.28 | 1.99 | 5.55 | 5.47 | 4.98 | 3.77 | 1.97 | 1.82 | 1.88 | 1.51
3 | CCn1c(-c2nonc2N)nc2c(C#CC(C)(C)O)nc(CN3CCCC3)cc21 | 12.2 | 0.91 | -0.12 | -0.18 | -7.23 | -0.08 | 9.99 | 0.92 | 4.79 | 5.91 | 14.5 | 27.6 | -5.13 | 2.54 | 3.85 | 0.78 | 0.68 | -1.37 | -0.75 | 6.45
4 | Fc1cccc(COc2ccc(Nc3ncnc4sc(-c5cccs5)cc34)cc2Cl)c1 | 4.24 | 1.12 | 2.35 | -5.04 | 3.37 | 3.97 | 0.68 | 0.76 | 2.26 | 1.05 | 2.09 | -5.24 | -0.08 | 5.26 | 4.79 | 2.2 | 2.77 | -1.04 | -1.24 | 0.32
5 | CCCN1CCC=C(c2ccc(Nc3nc(Nc4ccccc4C(N)=O)c4cc[nH]c4n3)c(C)c2)C1 | 37.2 | 1.94 | 4.17 | 78 | 94.9 | 5.97 | 24.3 | 18.6 | 58.3 | 9.36 | 25.8 | 7.2 | 11.6 | 24.3 | 61.2 | 8.87 | 17.4 | -3.15 | 0.8 | -0.42
6 | CCn1c(-c2nonc2N)nc2ccncc21 | 5.63 | 0.98 | 0.17 | 3.23 | 7.52 | 2.99 | 5.58 | 4.69 | -1.85 | 1.52 | 1.54 | 0.89 | 0.11 | 2.31 | 2.5 | 8.34 | 4.59 | -0.44 | -0.79 | 0.22
7 | CN1CCC(C(=O)Nc2n[nH]c3nnc(-c4ccccc4)cc23)CC1 | 7.79 | 2.63 | 2.86 | 13.3 | 15.2 | 1.29 | 2.61 | 4.66 | 14.7 | 3.08 | 10 | -1.52 | 14.1 | 5.55 | 9.8 | 9.17 | 8.13 | -0.14 | -5.75 | -4.25
8 | O=C1NC(=O)C(N2CCc3ccccc32)=C1c1ccc(Cl)cc1 | 8.69 | 2.55 | 3.4 | 8.33 | 7.03 | 2.35 | 10.1 | 7.17 | 9.11 | 11.4 | 10.4 | -2.48 | 2.52 | 10.9 | 14.1 | 5.94 | 15.5 | -2.77 | 0.25 | -4.42
9 | CN(C)c1cc2c(Nc3ccc4nc(Cc5ccccc5)[nH]c4c3)ncnc2cn1 | 12.1 | -0.33 | 3.88 | 15.7 | 11.8 | 7.21 | 13.2 | 3.89 | 7.59 | 6.91 | 27.9 | 7.08 | 3.46 | 6.18 | 11.8 | -0.18 | 20.1 | 1.22 | 8.06 | -5.04
10 | CC1=C(C(=O)Nc2ccc3[nH]ncc3c2)C(c2ccc(Cl)c(Cl)c2)CC(=O)N1 (stereo not given) | 6.02 | 1.03 | 7.47 | 6.27 | 8.74 | 5.65 | 22.8 | 3.81 | 16.5 | 8.05 | 25.4 | 3.91 | 15 | 2.14 | 8.67 | 17.4 | 24.9 | 1.99 | -3.08 | -3.45
11 | COc1cc(C=NNc2ncnc3c2cnn3-c2ccccc2)ccc1O | 68.9 | 0.86 | 3.44 | 4.69 | 14.2 | 43.5 | 80.6 | 13.6 | 46.3 | 36.3 | 75.1 | 23.7 | 64.5 | 7.09 | 31.2 | 28.6 | 79 | 1.17 | 4.56 | -2.75
12 | [O-][S+]1CCN(Cc2ccc(-c3ccc4ncnc(Nc5ccc(OCc6ccccc6)c(F)c5)c4c3)o2)CC1 | 3.24 | 0.91 | 1.11 | 2.85 | -2.53 | 6.29 | 9.08 | 8.58 | 5.31 | 1.94 | 5.92 | 2.75 | 7.9 | 3.51 | 1.61 | 5.28 | 8.51 | -1.06 | -3.12 | -2.3
13 | Nc1ncnc2occ(-c3ccc(NC(=O)Nc4cccc(C(F)(F)F)c4)cc3)c12 | 94.8 | 4.28 | 21.2 | 8.39 | 32.3 | 84.9 | 87.2 | 64.8 | 79.9 | 73.9 | 86.3 | 2.56 | 27.7 | 6 | 21.7 | 14.4 | 52.8 | -4.22 | -3.07 | -4.82
14 | NCc1ccc(-c2nc(-c3ccc(Cl)c(O)c3)c(-c3ccncc3)[nH]2)cc1 | 31 | 5.22 | 35.3 | 3.97 | -0.14 | 47.6 | 76.6 | 1.17 | 7.47 | 39.5 | 76.3 | -0.28 | 2.55 | 2.98 | 8.44 | 19.8 | 63.3 | 3.6 | 21.7 | -2.73
15 | NS(=O)(=O)c1cccc(-c2ccc3c(NC(=O)C4CC4)n[nH]c3c2)c1 | 5.08 | 0.47 | 1.64 | -7.23 | 5.72 | 2.41 | 1.62 | -0.14 | -1.66 | -2.8 | -2.02 | 6.3 | 3.46 | 3.46 | 5 | -4.15 | -1.21 | -0.76 | -1.91 | -1.3
16 | O=C1NC(=O)C(c2cccc(Cl)c2)=C1Nc1ccc(O)c(Cl)c1 | 11.5 | -0.47 | 1.74 | 1 | 9.11 | 3.31 | 7.66 | -0.49 | 0.64 | 2.27 | 2.96 | -9.4 | 6 | 1.16 | 7.24 | 3.33 | 5.62 | -0.46 | -1.95 | 1.76
17 | CCn1c(-c2nonc2N)nc2c(N3CCCC3)nccc21 | 8.55 | -0.17 | 0 | 1.2 | -3.88 | 4.49 | 20.8 | 0.68 | -0.73 | 0 | 2.26 | 1.7 | 0.95 | 4.19 | 4.49 | -2.23 | -2.52 | 0.27 | 0.26 | -1.66
18 | CS(=O)(=O)Nc1ccc(N/C=C2\C(=O)Nc3ccccc32)cc1 | 38 | -0.66 | 0.76 | -3.21 | 20.1 | 10.4 | 49.4 | 17.9 | 66.2 | 8.53 | 50 | -3.2 | 6.3 | 1.48 | 6.73 | -2.8 | 8.01 | -2.57 | 1.32 | -1.22
19 | COc1cccc(-n2ncc3c(N/N=C/c4cccc(F)c4)ncnc32)c1 | 51.1 | 1.84 | 2.7 | 9.51 | 9.99 | 2.64 | 18.3 | 3.55 | 9.3 | 4.94 | 19.5 | 7.02 | 24.4 | 3.12 | 10.6 | 0.4 | 57.2 | -0.72 | 2.55 | 9.4
20 | COc1cc2ncn(-c3cc(OCc4ccccc4C(F)(F)F)c(C(N)=O)s3)c2cc1OC | 83.5 | 3.08 | 3.46 | 2.32 | 19.4 | 14.5 | 41.6 | 10.4 | 34.3 | 17.9 | 50.6 | 4.5 | 8.36 | 5.76 | 20.6 | 8.15 | 21.2 | -2.2 | -0.81 | -2.39
21 | O=C(Nc1n[nH]c2nc(-c3ccco3)c(Br)cc12)C1CC1 | 6.81 | 1.22 | 4.35 | -1.24 | 3.71 | 6.36 | 4.7 | 4.14 | 0.95 | 4.67 | -2.51 | 1.47 | 4.05 | 3.63 | 3.03 | 12.5 | 14.2 | -2.24 | -0.3 | 0.12
22 | COc1cc2ncn(-c3cc(O[C@@H](C)c4ccccc4Cl)c(C(N)=O)s3)c2cc1OC | 68.2 | 5.42 | 4.28 | -0.4 | 14 | 33.6 | 72.1 | 8.18 | 38.3 | 32.5 | 72 | -0.14 | 2.55 | 5.59 | 29.1 | 10.3 | 30.1 | -3.6 | -1.13 | -2.93
23 | N#Cc1c(NC(=O)c2cccc3ccccc23)sc2c1CCCC2 | 9.27 | 2.64 | 1.48 | 2.95 | 5.82 | 5.35 | 5.82 | 3.1 | 3.6 | 5.18 | 2.2 | 1.52 | 3.88 | 3.2 | 5.26 | 12.3 | 7.06 | -0.23 | -0.56 | -4.41
24 | CC(=O)Nc1cccc(C#Cc2cncnc2Nc2ccc(OCc3cccc(F)c3)c(Cl)c2)n1 | 9.6 | 0.61 | 1.2 | -2.77 | 8.14 | -1.11 | 2.59 | 0.14 | 10.2 | 0.37 | 13.9 | 0.21 | 0.21 | 2.41 | -0.69 | 2.96 | 0.48 | 1.99 | 6.25 | 5.47
25 | c1cnn2ncc(-c3ccnc(Nc4ccc5c(c4)OCCO5)n3)c2c1 | 67.3 | 1.69 | 3.19 | 32.6 | 84.6 | 5.62 | 21.9 | 5.79 | 22 | 4.73 | 26.2 | 4.39 | 16.8 | 79.9 | 82.7 | -0.83 | 32.3 | -0.57 | 1.78 | -8.51
26 | CCCN1CCC(Oc2cc(Nc3nc(Nc4cccc(F)c4C(N)=O)c4cc[nH]c4n3)c(OC)cc2Cl)CC1 | 8.63 | -0.17 | 0.23 | 38.2 | 92.4 | 7.67 | 12.8 | 3.55 | 15.5 | 4.36 | 16.9 | 1.16 | 6.9 | 8.27 | 38.9 | -3.73 | 6.62 | 2.85 | 0.37 | 1.01
